# Laboratory results taken from PubChem BioAssay.
# Calls of active or inactive are those of the source. Unless noted, how the calls were made is not given here.
# Experiments:
# [1] = compound effects on lung adenocarcinoma cell viability – A549, calcein-AM fluorescence, 48 h, basal, profiling panel (AID 1162); conditions: higher = more signal; further: test concentration not given here
# [2] = compound effects on differentiated 3T3-L1 adipocyte viability – cell-based, 3T3-L1 adipocytes, calcein-AM fluorescence, 48 h, basal, profiling panel (AID 1163); conditions: 3T3-L1 adipocytes viability, higher = more signal; further: test concentration not given here
# [3] = compound effects on hepatocellular carcinoma cell viability – HepG2, calcein-AM fluorescence, 48 h, basal, profiling panel (AID 1164); conditions: higher = more signal; further: test concentration not given here
# [4] = compound effects on multiple myeloma cell viability – MM1S, calcein-AM fluorescence, 48 h, basal, profiling panel (AID 1165); conditions: higher = more signal; further: test concentration not given here
# [5] = calcein-AM signal in unstimulated myeloma cells – cell-based, calcein-AM fluorescence, 48 h, PK04 Diversity Set, profiling panel (AID 1166); conditions: RPMI8226 myeloma viability, higher = more signal;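 further: cells grown under basal conditions without added stimulus; test concentration not given here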
# [6] = JC-1 mitochondrial signal, unstimulated HepG2 cells – cell-based, JC-1 fluorescence, 24 h, 100 nL compound, profiling panel (AID 1167); conditions: HepG2 mitochondrial potential, higher = more signal; further: test concentration not given here
# [7] = JC-1 mitochondrial signal, unstimulated adipocytes – cell-based, JC-1 fluorescence, 3T3-L1 adipocytes, 24 h, 100 nL compound, profiling panel (AID 1168); conditions: JC-1 mitochondrial fluorescence, higher = more signal, called active from +8 up or from −8 down; further: test concentration not given here
# [8] = JC-1 mitochondrial signal, unstimulated myeloma cells – cell-based, JC-1 fluorescence, RPMI8226, 24 h, 100 nL compound, profiling panel (AID 1169); conditions: JC-1 mitochondrial potential fluorescence, higher = more signal; further: test concentration not given here
# [9] = JC-1 mitochondrial signal, unstimulated MM1S myeloma – cell-based, JC-1 fluorescence, 24 h, 100 nL compound, profiling panel (AID 1170); conditions: MM1S mitochondrial potential, higher = more signal; further: test concentration not given here
# [10] = resazurin metabolic signal in A549 cells – cell-based, resazurin fluorescence, 24 h, PK04 Diversity Set, profiling panel (AID 1171); conditions: A549 viability, higher = more signal, called active from +8 up or from −8 down; further: test concentration not given here
# [11] = resazurin metabolic signal in HepG2 cells – cell-based, resazurin fluorescence, 24 h, PK04 Diversity Set, profiling panel (AID 1172); conditions: HepG2 viability, higher = more signal; further: test concentration not given here
# [12] = budding yeast growth changes without added modifier – OD600, strain BY4716, 24 h, basal condition, primary screen (AID 1173); conditions: S. cerevisiae BY4716 growth, OD600, 24 h; higher = more signal, called active from +8 up or from −8 down
# [13] = viability profiling in MM1S myeloma cells – cell-based, resazurin fluorescence, basal, 24 h, PK04 Diversity Set, profiling panel (AID 1174); conditions: higher = more signal, called active from +8 up or from −8 down; further: test concentration not given here
# [14] = biological target: Dihydroorotate dehydrogenase (quinone), mitochondrial (Plasmodium falciparum (isolate 3D7)) (UniProt Q08210); assay: inhibition of P. falciparum DHODH – biochemical, C-terminal His tag, absorbance 600 nm, primary screen (AID 1175); conditions: PfDHODH enzyme, DCIP absorbance 600 nm; higher = more signal, called active from +8 up or from −8 down;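 further: recombinant parasite enzyme with a five histidine tag at its C terminus; test concentration not given here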
# Chain of Dihydroorotate dehydrogenase (quinone), mitochondrial (Plasmodium falciparum (isolate 3D7)) (Q08210 whole entry, looked up): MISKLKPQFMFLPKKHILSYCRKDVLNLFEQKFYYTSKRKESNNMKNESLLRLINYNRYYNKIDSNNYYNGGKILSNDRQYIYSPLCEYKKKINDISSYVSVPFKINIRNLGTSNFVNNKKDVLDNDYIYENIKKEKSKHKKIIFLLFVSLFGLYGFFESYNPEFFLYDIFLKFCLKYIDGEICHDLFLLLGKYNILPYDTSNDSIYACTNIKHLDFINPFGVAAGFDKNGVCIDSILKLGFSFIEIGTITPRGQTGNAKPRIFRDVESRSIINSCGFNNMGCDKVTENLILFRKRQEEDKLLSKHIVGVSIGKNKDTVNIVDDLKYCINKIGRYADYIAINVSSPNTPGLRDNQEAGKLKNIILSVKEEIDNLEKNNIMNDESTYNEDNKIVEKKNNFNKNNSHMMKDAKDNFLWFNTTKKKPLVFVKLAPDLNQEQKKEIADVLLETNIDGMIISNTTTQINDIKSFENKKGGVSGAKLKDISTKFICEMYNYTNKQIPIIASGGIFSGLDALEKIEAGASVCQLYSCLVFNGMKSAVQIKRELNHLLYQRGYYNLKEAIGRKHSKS
# [15] = inhibition of PAO1 biofilm formation – strain PAO1, LB-PBS medium, absorbance 600 nm, primary screen (AID 1176); further: test concentration not given here; conditions: P. aeruginosa PAO1 growth/biofilm, A600, 12 h; higher = more signal
# [16] = growth modulation of vineyard yeast isolate – strain RM11-1a, OD600, basal, 24 h, primary screen (AID 1177);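 further: cultures grown under basal conditions with no added stressor; test concentration not given here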; conditions: S. cerevisiae RM11-1a growth, OD600, 24 h; higher = more signal, called active from +8 up or from −8 down
# [17] = growth of efflux-deficient E. coli DRC39 – strain DRC39, OD650, 24 h, E. coli filamentation inducers, primary screen (AID 1178);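 further: growth measured as culture turbidity by optical density at 650 nm; test concentration not given here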; conditions: E. coli DRC39 acrAB, higher = more signal, called active from +8 up or from −8 down
# [18] = growth of efflux-deficient E. coli DRC39 – strain DRC39, OD650, 48 h, E. coli filamentation inducers, primary screen (AID 1179);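 further: screen aims at cell division blockers that make cells filament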; conditions: E. coli DRC39 delta-acrAB growth, higher = more signal, called active from +8 up or from −8 down
# [19] = viability profiling in RPMI8226 myeloma cells – cell-based, resazurin fluorescence, basal, 24 h, PK04 Diversity Set, profiling panel (AID 1180); conditions: higher = more signal;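 further: RPMI8826 multiple myeloma cell line at 5000 cells per well; test concentration not given here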
# [20] = biological target: E3 ubiquitin-protein ligase XIAP (Homo sapiens) (UniProt P98170); assay: small molecules binding XIAP protein – biophysical, small-molecule microarray, fluorescence 635 nm, primary screen (AID 1181); conditions: higher = more signal;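 further: score merges 667 nm emission and signal to noise over triplicate slides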
# Chain of E3 ubiquitin-protein ligase XIAP (Homo sapiens) (P98170 whole entry, looked up): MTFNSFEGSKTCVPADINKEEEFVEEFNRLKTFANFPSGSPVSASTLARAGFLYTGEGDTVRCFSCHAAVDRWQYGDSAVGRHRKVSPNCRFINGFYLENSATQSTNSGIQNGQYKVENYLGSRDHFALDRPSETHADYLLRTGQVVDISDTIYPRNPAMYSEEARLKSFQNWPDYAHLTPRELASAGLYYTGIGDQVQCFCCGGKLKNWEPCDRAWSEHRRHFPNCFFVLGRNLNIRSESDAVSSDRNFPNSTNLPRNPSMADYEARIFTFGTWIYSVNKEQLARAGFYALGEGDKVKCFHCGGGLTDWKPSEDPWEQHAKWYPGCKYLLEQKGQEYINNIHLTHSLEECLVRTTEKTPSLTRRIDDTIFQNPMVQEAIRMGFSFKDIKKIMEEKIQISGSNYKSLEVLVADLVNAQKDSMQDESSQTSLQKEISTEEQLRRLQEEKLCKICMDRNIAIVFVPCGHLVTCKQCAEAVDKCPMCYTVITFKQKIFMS
structure (smiles),measurement,setting,value
CCOC(=O)C1=CCC(c2ccncc2)N(S(=O)(=O)c2ccc(C)cc2)C1 (stereo not given),z-score,[1],-1.72
same,z-score,[2],-0.784
same,z-score,[3],-1.37
same,z-score,[4],-2.28
same,z-score,[5],-1.31
same,z-score,[6],-1.41
same,z-score,[7],0.561 (inactive)
same,z-score,[8],0.115
same,z-score,[9],-1.61
same,z-score,[10],-0.44 (inactive)
same,z-score,[11],-0.226
same,z-score,[12],-0.867 (inactive)
same,z-score,[13],-1.14 (inactive)
same,composite z-score,[14],-1.2 (inactive)
same,z-score,[15],-0.433 (inactive)
same,z-score,[16],-0.364 (inactive)
same,z-score,[17],-0.0978 (inactive)
same,z-score,[18],0.737 (inactive)
same,z-score,[19],-1.25
same,composite z-score,[20],-0.197
C[C@@]1([C@@H](NS(=O)(=O)c2cccc3cccnc23)c2ccc(-c3ccccc3)cc2)C[C@H]1C1CCCCC1,z-score,[1],-1
same,z-score,[2],-0.516
same,z-score,[3],-1.04
same,z-score,[4],-1.28
same,z-score,[5],-1.08
same,z-score,[6],-1.46
same,z-score,[7],-0.399 (inactive)
same,z-score,[8],0.698
same,z-score,[9],-1.72
same,z-score,[10],-0.892 (inactive)
same,z-score,[11],-0.901
same,z-score,[12],0.944 (inactive)
same,z-score,[13],-2.58 (inactive)
same,composite z-score,[14],-0.554 (inactive)
same,z-score,[15],-0.0982 (inactive)
same,z-score,[16],0.368 (inactive)
same,z-score,[17],-0.893 (inactive)
same,z-score,[18],-0.882 (inactive)
same,z-score,[19],-0.678
same,composite z-score,[20],0.553
COCCOC(=O)N1C(=O)[C@@]2(c3cc(C#CC4=CCCCC4)ccc31)[C@H](C(=O)N1CCCCCCC1)[C@H]1C(=O)O[C@H](c3ccccc3)[C@H](c3ccccc3)N1[C@@H]2c1ccccc1OCCO,z-score,[1],-0.314
same,z-score,[2],0.922
same,z-score,[3],-0.107
same,z-score,[4],-0.99
same,z-score,[5],-0.813
same,z-score,[6],0.0436
same,z-score,[7],0.992 (inactive)
same,z-score,[8],-0.966
same,z-score,[9],-0.982
same,z-score,[10],0.356 (inactive)
same,z-score,[11],1.84
same,z-score,[12],0.615 (inactive)
same,z-score,[13],0.209 (inactive)
same,composite z-score,[14],-0.434 (inactive)
same,z-score,[15],0.526 (inactive)
same,z-score,[16],0.511 (inactive)
same,z-score,[17],-0.294 (inactive)
same,z-score,[18],-1.14 (inactive)
same,z-score,[19],0.185
same,composite z-score,[20],-0.0244
C[C@]12C(=O)N(CCO)[C@@H]3C(=O)N(c4ccc(Cl)cc4)CC=CC31O[C@@H]1/C=C\CCCOC(=O)C12 (stereo not given in full),z-score,[1],0.614
same,z-score,[2],1.38
same,z-score,[3],0.488
same,z-score,[4],0.971
same,z-score,[5],-0.966
same,z-score,[6],-0.646
same,z-score,[7],-0.766 (inactive)
same,z-score,[8],-0.129
same,z-score,[9],1.61
same,z-score,[10],-1.3 (inactive)
same,z-score,[11],-0.561
same,z-score,[12],0.13 (inactive)
same,z-score,[13],-0.562 (inactive)
same,composite z-score,[14],-0.141 (inactive)
same,z-score,[15],-0.481 (inactive)
same,z-score,[16],0.556 (inactive)
same,z-score,[17],-1.18 (inactive)
same,z-score,[18],-1.25 (inactive)
same,z-score,[19],-0.184
same,composite z-score,[20],-0.0746
COc1ccc(CCNC(=O)[C@@]2(c3ccc([N+](=O)[O-])cc3)CC(=O)N(C3CCCCC3)[C@@H]2c2ccc(CO)cc2I)cc1,z-score,[1],0.507
same,z-score,[2],0.969
same,z-score,[3],-0.348
same,z-score,[4],-2.41
same,z-score,[5],-2.58
same,z-score,[6],1.31
same,z-score,[7],0.72 (inactive)
same,z-score,[8],-0.293
same,z-score,[9],0.379
same,z-score,[10],-1.11 (inactive)
same,z-score,[11],-1.29
same,z-score,[12],0.633 (inactive)
same,z-score,[13],-0.949 (inactive)
same,composite z-score,[14],1.45 (inactive)
same,z-score,[15],0.14 (inactive)
same,z-score,[16],1.86 (inactive)
same,z-score,[17],0.359 (inactive)
same,z-score,[18],-0.0406 (inactive)
same,z-score,[19],-0.593
same,composite z-score,[20],-0.16
COCCCNC(=O)[C@@]1(Cc2ccccc2I)c2ccccc2C(=O)N(Cc2ccccc2C(F)(F)F)[C@H]1c1ccc(CO)cc1,z-score,[1],-0.369
same,z-score,[2],-0.884
same,z-score,[3],-0.305
same,z-score,[4],-1.14
same,z-score,[5],-1.61
same,z-score,[6],0.405
same,z-score,[7],-1.19 (inactive)
same,z-score,[8],-0.578
same,z-score,[9],-0.553
same,z-score,[10],1.77 (inactive)
same,z-score,[11],0.331
same,z-score,[12],-0.088 (inactive)
same,z-score,[13],0.377 (inactive)
same,composite z-score,[14],0.543 (inactive)
same,z-score,[15],-0.963 (inactive)
same,z-score,[16],1.38 (inactive)
same,z-score,[17],0.309 (inactive)
same,z-score,[18],0.324 (inactive)
same,z-score,[19],0.426
same,composite z-score,[20],-0.223
COCCCNC(=O)[C@]1(Cc2ccccc2CN=[N+]=[N-])N=C(c2ccc(OCCCO)cc2)O[C@@H]1c1ccccc1N=[N+]=[N-],z-score,[1],-0.532
same,z-score,[2],-0.541
same,z-score,[3],-0.576
same,z-score,[4],-2.96
same,z-score,[5],-3.93
same,z-score,[6],1.27
same,z-score,[7],1.16 (inactive)
same,z-score,[8],-1.12
same,z-score,[9],-2.77
same,z-score,[10],-2.12 (inactive)
same,z-score,[11],-1.99
same,z-score,[12],0.234 (inactive)
same,z-score,[13],-4.37 (inactive)
same,composite z-score,[14],0.553 (inactive)
same,z-score,[15],1.24 (inactive)
same,z-score,[16],0.995 (inactive)
same,z-score,[17],0.703 (inactive)
same,z-score,[18],0.692 (inactive)
same,z-score,[19],-3.63
same,composite z-score,[20],0.43
